This is a sample that favours compounds with a hit; in the whole collection about 11% have one here.
VDR inhibitor: Inhibitors of the vitamin D receptor (VDR): qHTS | Potency, µM, usual class: inhibitors | 0.93% of 400,000 active | AID 504847, 2011 | VDR-SRC2-3 peptide fluorescence polarization, 2 h
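The screen uses fluorescence polarization to detect compounds that interfere with recruitment of the SRC2-3 coactivator peptide to VDR; plates are read after 2 h at room temperature.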
HP1b chromo inh: HTS for Inhibitors of HP1-beta Chromodomain Interactions with Methylated Histone Tails; Chromobox protein homolog 1 (Homo sapiens), P83916; AlphaScreen HP1-beta / biotin-H3K9me3 peptide binding; Potency, µM (titrated, usually from 114 µM), actives largely listed as inhibitors; 0.56% of 390,000 active; further: nearly all actives have a fitted effect of over 70% in size
Target sequence (P83916 whole entry, looked up): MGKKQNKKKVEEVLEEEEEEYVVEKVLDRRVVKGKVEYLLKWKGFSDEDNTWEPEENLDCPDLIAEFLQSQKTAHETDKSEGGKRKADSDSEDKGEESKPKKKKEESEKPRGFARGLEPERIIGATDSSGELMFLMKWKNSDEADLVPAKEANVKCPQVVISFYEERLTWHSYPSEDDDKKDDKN
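AlphaScreen: HP1-beta (50 nM) preformed 30 min with biotin-H3(1-18)K9me3 peptide (50 nM) in PBS pH 7.4, 0.01% Tween-20. Compound added for 30 min at RT, then streptavidin donor/nickel chelate acceptor beads (10 ug/mL) for 30 min.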
JMJD2A Tudor: qHTS Assay for Inhibitors of JMJD2A-Tudor Domain; AlphaScreen JMJD2A-Tudor / H3K4me3 peptide binding; Lysine-specific demethylase 4A (Homo sapiens), O75164; 4.4% of 390,000 active; Potency, µM (doses to about 114 µM), most hits filed as inhibitors; further: nearly all actives have a fitted effect of over 50% in size
PLK1 PBD inh: qHTS for Inhibitors of PLK1-PDB (polo-like kinase 1 - polo-box domain): Primary Screen. 2.8% of 360,000 active. Plk1 PBD binding of FITC phosphopeptide, fluorescence polarization. Potency, µM, most hits filed as inhibitors; further: series mostly up to about 57 µM; nearly all actives have a fitted effect of over 65% in size
G9a block: qHTS Assay for Inhibitors of Histone Lysine Methyltransferase G9a; AID 504332, 2011; 8.8% of 350,000 active; G9a H3K9 monomethylation, AlphaScreen, 2 h; Potency, µM (titrated, usually from 102 µM), hits mostly inhibitors; Histone-lysine N-methyltransferase EHMT2 (Homo sapiens), Q96KQ7; further: nearly all actives have a fitted effect of over 75% in size
Target sequence (Q96KQ7 913-1193 limits assumed): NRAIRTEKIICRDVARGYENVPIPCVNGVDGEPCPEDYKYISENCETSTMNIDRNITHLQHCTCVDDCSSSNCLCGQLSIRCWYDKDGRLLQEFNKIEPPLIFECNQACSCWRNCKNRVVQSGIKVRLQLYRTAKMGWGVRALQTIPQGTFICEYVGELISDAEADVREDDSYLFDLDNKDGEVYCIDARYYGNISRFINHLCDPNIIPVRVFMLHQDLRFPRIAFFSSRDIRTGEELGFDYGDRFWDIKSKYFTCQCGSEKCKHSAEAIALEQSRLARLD
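Compounds were preincubated with 20 nM G9a for 15 min, after which biotinylated H3K9 peptide (500 nM) and SAM (20 uM) started a 2 h room-temperature reaction. Monomethylated product was quantified by antibody-based AlphaScreen chemiluminescence.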
BAZ2B block: qHTS Assay for Inhibitors of BAZ2B | Bromodomain adjacent to zinc finger domain protein 2B (Homo sapiens), Q9UIF8 | AlphaScreen BAZ2B-H3K14Ac peptide displacement | Potency, µM (series often up to 114 µM), actives largely listed as inhibitors | 4.4% of 360,000 active | AID 504333, 2011; further: nearly all actives have a fitted effect of over 60% in size
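Compounds, titrated to a top concentration of 110 uM, were incubated 30 min at room temperature with preformed BAZ2B/acetyl-K14 H3 peptide complex (50 nM each). Proximity signal was measured by AlphaScreen after 20 min with beads.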
Hits are given with their value; [ ] = another dose, or the depositor's remark. The call rests on the fitted dose curve; in most records, active means well fitted curve in the direction sought with a large enough effect; inconclusive means small, poorly fitted or top-dose-only effect, or another doubt; inactive means no such curve, though single readings can be large; an effect the other way counts as inactive or inconclusive.

`COc1ccccc1N1CCN(C(=O)CSc2nc3ccccc3nc2N2CCC(C)CC2)CC1` gave VDR inhibitor inconclusive, HP1b chromo inh inactive, JMJD2A Tudor inactive, PLK1 PBD inh inactive, G9a block inactive and BAZ2B block inactive.
Screening Cc1ccc(C)c(Nc2nc3ccccc3[nH]2)c1 returned VDR inhibitor inactive, HP1b chromo inh inactive, JMJD2A Tudor inactive and PLK1 PBD inh inactive.
Screening COc1cccc(/C=C/C(=O)Nc2cccc(C(C)=O)c2)c1OC returned VDR inhibitor inactive, HP1b chromo inh inactive, JMJD2A Tudor inactive, PLK1 PBD inh inactive, G9a block inactive and BAZ2B block inactive.
For S=c1[nH]nc(-c2ccccn2)n1/N=C/c1ccc(Cl)cc1 the results were VDR inhibitor inactive, HP1b chromo inh inactive, JMJD2A Tudor 5.62µM, PLK1 PBD inh inactive, G9a block 2.24µM and BAZ2B block 17.8µM.
Screening C=CCc1c(C)nc(C)nc1N/N=C/c1ccc([N+](=O)[O-])cc1 returned VDR inhibitor inactive, HP1b chromo inh inactive, JMJD2A Tudor inactive, PLK1 PBD inh inactive, G9a block inconclusive and BAZ2B block inactive.
COc1ccc(CCNC(=O)c2nc(SCc3ccc(C)cc3)ncc2Cl)cc1OC was read as VDR inhibitor inactive, HP1b chromo inh inactive, JMJD2A Tudor inactive, G9a block inactive and BAZ2B block inactive.
CC(=O)N1CCN(c2ccccc2NC(=O)COc2cc(C)cc(C)c2)CC1 was read as VDR inhibitor inconclusive, HP1b chromo inh inactive, JMJD2A Tudor 50µM, PLK1 PBD inh inconclusive, G9a block inactive and BAZ2B block inactive.
Screening COc1ccc2c3c(ccc2c1)C(=O)/C(=C/O)CC3 returned VDR inhibitor inactive, HP1b chromo inh 35.5µM, JMJD2A Tudor 7.94µM and PLK1 PBD inh 4.23µM.
For COc1ccc(C2/C(=C(/O)c3ccc4c(c3)CC(C)O4)C(=O)C(=O)N2CCCN2CCOCC2)cc1 (stereo not drawn) the results were VDR inhibitor inactive, HP1b chromo inh inactive, JMJD2A Tudor inconclusive, PLK1 PBD inh inactive, G9a block 44.7µM and BAZ2B block inactive.
COc1cc(NS(=O)(=O)c2ccc(NS(=O)(=O)c3ccccc3)cc2)nc(OC)n1 was read as VDR inhibitor inactive, HP1b chromo inh inactive, JMJD2A Tudor inactive, PLK1 PBD inh inactive, G9a block 56µM and BAZ2B block inconclusive.
Screening O=C(CCOc1ccccc1)Nc1ccccc1F returned VDR inhibitor inactive, HP1b chromo inh inactive, JMJD2A Tudor inactive, PLK1 PBD inh inactive, G9a block inactive and BAZ2B block inactive.
`Cc1ccc2c(c1)N(C(=O)CCC(=O)NCc1cccc(F)c1)CC(C)O2` (stereo not drawn) gave VDR inhibitor inactive, HP1b chromo inh inactive, JMJD2A Tudor inactive, G9a block inactive and BAZ2B block inactive.
CCc1nnc(NS(=O)(=O)c2ccc(NC(=O)/C=C/c3ccc(F)cc3)cc2)s1 was read as VDR inhibitor inactive, HP1b chromo inh inactive, JMJD2A Tudor inactive, PLK1 PBD inh inactive, G9a block 56.2µM and BAZ2B block inactive.
`COC(=O)c1c(-c2ccccc2)csc1NC(=O)C1CC=CCC1C(=O)O` (stereo not drawn) gave VDR inhibitor inactive, HP1b chromo inh inconclusive, JMJD2A Tudor 50.1µM, PLK1 PBD inh inactive, G9a block 44.7µM and BAZ2B block inconclusive.
For CSc1nnc2c(n1)c(C)nn2-c1cccc(C)c1 the results were VDR inhibitor inactive, HP1b chromo inh inactive, JMJD2A Tudor inconclusive, PLK1 PBD inh inactive, G9a block 10µM and BAZ2B block 28µM.
`COc1ccc(C[C@@H]2CN3C(=NC[C@@H]3Cc3ccc(O)cc3)N2C[C@H](C)NC(=O)CCC2CCCCC2)cc1` gave VDR inhibitor inactive, HP1b chromo inh inactive, JMJD2A Tudor inconclusive, PLK1 PBD inh 27µM and BAZ2B block inactive.
CC(OCCN(C)C)C(=O)C12CC3CC(CC(C3)C1)C2 (stereo not drawn) was read as VDR inhibitor inactive, HP1b chromo inh inactive, JMJD2A Tudor inactive, PLK1 PBD inh inactive, G9a block inactive and BAZ2B block inactive.
Screening CCOc1ccc(C2C=C(c3ccc(C)cc3)Nc3ncnn32)cc1 (stereo not drawn) returned G9a block 28.2µM and BAZ2B block inactive.

Screening data deposited in PubChem by National Center for Advancing Translational Sciences (NCATS).
